A selection: hits, their analogues and other compounds. The true share with any hit is near 4.1%.
ALR inh – inhibitors of human ALR sulfhydryl oxidase, primary screen, biochemical, H2O2 detection, HRP-luminol luminescence, single point; FAD-linked sulfhydryl oxidase ALR (Homo sapiens), P55789; purified ALR, DTT oxidation; inhibition, % (test concentration not listed); actives 3.8% (n = 290,000); AID 485317, 2010;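 active = mean replicate inhibition above about 79%, with every replicate also reaching it, limit read from the data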
IDE act – human IDE activators in live cells, primary screen, fluorescence polarization, HEK cells, FAbeta-B substrate | Insulin-degrading enzyme (Homo sapiens), P14735 | FAbeta-B cleavage; 0% vehicle, 100% cell-free pure enzyme wells | activation, % at 5.96 µM | actives 0.073% (n = 340,000) | AID 493087, 2011;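 active = activation above the mean of all tested compounds plus 3 SD, set per screening campaign, cut at about 17% in these data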
Target sequence (P14735 whole entry, looked up): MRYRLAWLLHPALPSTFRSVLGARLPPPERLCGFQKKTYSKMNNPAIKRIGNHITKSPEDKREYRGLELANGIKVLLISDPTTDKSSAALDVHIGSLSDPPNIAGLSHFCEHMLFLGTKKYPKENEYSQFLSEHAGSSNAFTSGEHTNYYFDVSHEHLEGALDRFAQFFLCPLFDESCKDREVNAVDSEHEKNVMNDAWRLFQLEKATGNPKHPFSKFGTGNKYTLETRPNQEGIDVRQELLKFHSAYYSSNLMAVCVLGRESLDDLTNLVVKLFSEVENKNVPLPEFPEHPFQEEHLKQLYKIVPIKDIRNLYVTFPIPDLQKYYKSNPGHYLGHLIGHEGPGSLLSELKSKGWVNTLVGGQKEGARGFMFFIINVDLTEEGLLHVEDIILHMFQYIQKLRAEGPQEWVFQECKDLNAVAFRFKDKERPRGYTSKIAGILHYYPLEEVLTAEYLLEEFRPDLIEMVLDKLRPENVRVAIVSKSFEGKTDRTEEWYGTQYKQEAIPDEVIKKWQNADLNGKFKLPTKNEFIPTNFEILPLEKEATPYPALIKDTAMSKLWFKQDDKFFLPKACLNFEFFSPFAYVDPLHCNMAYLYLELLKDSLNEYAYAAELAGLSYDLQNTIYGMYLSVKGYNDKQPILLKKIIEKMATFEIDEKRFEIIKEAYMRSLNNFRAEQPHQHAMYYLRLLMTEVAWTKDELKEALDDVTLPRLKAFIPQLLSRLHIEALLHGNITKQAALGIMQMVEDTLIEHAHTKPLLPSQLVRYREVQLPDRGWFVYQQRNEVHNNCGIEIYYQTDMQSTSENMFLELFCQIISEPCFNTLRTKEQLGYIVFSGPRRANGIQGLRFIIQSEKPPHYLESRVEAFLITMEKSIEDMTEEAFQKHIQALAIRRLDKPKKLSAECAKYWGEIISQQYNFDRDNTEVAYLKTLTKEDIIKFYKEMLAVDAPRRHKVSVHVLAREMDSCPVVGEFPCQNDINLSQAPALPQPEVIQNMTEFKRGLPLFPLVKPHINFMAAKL
IDE cell inh – human IDE inhibitors in live cells, primary screen, fluorescence polarization, HEK cells, FAbetaB substrate; FAbetaB cleavage; inhibition, % at 5.59 µM; actives 0.41% (n = 320,000); AID 434962, 2010;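 active = percent inhibition above the average of all tested compounds plus 3 SD, set per screening campaign, cut at about 16% in these data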;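 note: IDE supplied by intact live HEK cells; FP after avidin binding of uncleaved biotin substrate so inhibition keeps polarization high; 0% = DMSO wells and 100% = 60 µM reference IDE inhibitor Ii1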
PolyA inhibitor – polyadenylation inhibitors in yeast reporter cells, primary screen, luminescence, S. cerevisiae; actives 0.02% (n = 300,000); activity score, % at 12 µM; S. cerevisiae SKY197-pL101 polyadenylation reporter, beta-gal luminescence; efflux-impaired pdr1/pdr3 knockout yeast; score 100 = 6 SD above DMSO;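 active = lowest replicate activity score at least 50, where 100 means six control SD above control mean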;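 note: yeast exposed to compound for 9 h at 30 °C; higher score means more reporter readthrough which indicates perturbed polyadenylation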
PfM18AAP inh – PfM18AAP inhibitors, malaria aminopeptidase, primary screen, biochemical, QFRET, recombinant enzyme; inhibition, % at 7.35 µM; actives 1.2% (n = 290,000); M18 aspartyl aminopeptidase (Plasmodium falciparum 3D7); H-Glu-NHMec fluorogenic cleavage;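 active = inhibition above the campaign mean inhibition over all tested compounds plus 3 SD, cut at about 28% in these data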;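 note: 0% = plate median of test compound wells and 100% = 2 mM ZnCl2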
CaV13 FRET inh – Primary screen for inhibitors of IQ motif and Ca2+-dependent inactivation inhibitor domain binding in CACNA1D, Förster resonance energy transfer in living cells, …; HEK cells, CFP/YFP FRET ICDI-IQ, plate reader, 10 min; percent FRET-ratio fall versus neutral wells; inhibition, % at 12.3 µM; actives 0.098% (n = 340,000);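 active = mean replicate inhibition of at least 30% and at least 1% of replicates passing that level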;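 note: 0% = median of the neutral control wells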
The depositor's hits bear a star; x = no result shown.

SMILES	ALR inh	IDE act	IDE cell inh	PolyA inhibitor	PfM18AAP inh	CaV13 FRET inh
Cc1[nH]c2ccccc2c1/C=N/NC(=O)Cc1cccs1	94*	-2	7	-3	-2	-3
CNC(=O)c1cc2ncc(C(F)(F)F)cc2s1	0	7	-2	1	-8	-6
Cc1nc2sc(C(N)=O)c(N)c2c2c1CCCC2	-3	9	7	-16	-1	3
CCC(C)NS(=O)(=O)c1ccc(NC(=O)CNCc2cccs2)cc1 (centres undefined)	x	-6	x	x	x	-3
O=C(Nc1ccc(N2CCCCCC2)cc1)c1ccc[nH]1	99*	4	-3	x	x	-5
Cc1ccnc(NC(c2ccccc2O)c2oc(CO)cc(=O)c2O)c1 (centres undefined)	98*	4	1	13	17	-5
O=C1c2ccccc2C(=O)C1(O)O	-46	x	2	x	x	x
Cc1cccc(NC(=O)CSc2c3c(nc4ccccc24)CCC3)n1	99*	-3	4	-28	-1	-6
COc1ccc(N2CCN(C(CNC(=O)C(=O)NCc3ccc4c(c3)OCO4)c3ccco3)CC2)cc1 (centres undefined)	-8	-3	6	15	-5	-15
COc1cc(Cc2ccc(N)c(OC)c2)ccc1N	98*	-1	0	3	1	-3
CCN(CC)C(=O)C1=C(C)N(CCC2=CCCCC2)C(=O)C(CC(=O)NCc2cccc3ccccc23)C1 (centres undefined)	x	x	x	x	x	-1
C(=N/N1CCN(c2ccccc2)CC1)/c1ccncc1	97*	4	1	-2	-9	6
CC1CCCN(c2nc3ccccc3nc2C(C#N)S(=O)(=O)c2cccs2)C1 (centres undefined)	97*	-11	2	-2	1	-4
COc1cccc(-n2c(C)cc(/C=C3/C(=N)N4C(=NC3=O)SN=C4S(C)(=O)=O)c2C)c1	97*	-2	1	1	2	-14
CCOc1cc(/C=C(\C#N)c2nc3ccccc3[nH]2)ccc1OC(C)C(=O)O (centres undefined)	98*	7	4	-6	5	-23
N#C/C(=C/c1ccc(-c2cc(C(=O)O)cc(C(=O)O)c2)o1)c1nc2ccccc2s1	40	x	27*	-9	13	x
O=C(O)Cc1ccc(NC(=O)c2ccc3c(c2)C(=O)N(Cc2ccco2)C3=O)cc1	0	0	1	16	-2	x
CCC1C(=O)N=C(SCC(=O)Nc2cccc3ccccc23)NC1=O (centres undefined)	99*	-3	-3	12	-2	-4
CC(=O)NNc1cccc(Cl)n1	-2	1	1	15	0	-4
CCOc1ccc(OCCn2c(=S)[nH]c3c(N)ncnc32)cc1	91*	-1	6	17	17	0
C=CCOc1ccc(/C=N/Nc2ccccn2)cc1OC	15	4	-1	-12	-2	-2
Cc1nc(C(=O)N2CCCC(Nc3ccc(C)c(C)c3)C2)cs1 (centres undefined)	99*	4	x	0	1	-2
O=C1NCCC/C1=N\Nc1ccc(Br)cc1	99*	9	4	-23	14	-5
CC(=O)Nc1ccc(S(=O)(=O)Nc2nccs2)cc1	4	7	x	1	6	-4
O=C(CSc1ccc2c(c1)OCCO2)Nc1cccnc1	99*	-2	8	5	-12	-3
SMILES	ALR inh	IDE act	IDE cell inh	PolyA inhibitor	PfM18AAP inh	CaV13 FRET inh
COc1ccc(Cl)cc1NCCC(O)c1ccc(F)cc1 (centres undefined)	99*	0	8	12	22	-5
O=[N+]([O-])c1ccc(-c2nc(Nc3ccc(O)cc3)c3ccccc3n2)cc1	-13	-1	x	-32	-6	-4
CCOC(=O)Nc1sc2nc(C)cc(C)c2c1-n1cccc1	-6	-3	1	-34	0	0
Nc1nc2c(C(=O)N3CCCC3)nnn2c2ccccc12	x	x	x	x	x	-6
Cc1ccc(C(=O)n2nc(-n3cccc3)c3c(C)cc(C)nc32)cc1	x	3	x	-15	3	-6
O=C(COc1ccc(S(=O)(=O)NC2CCCCC2)cc1)NCCC1=CCCCC1	-4	5	5	1	7	-5
O=C(O)CCc1ccc(-c2cccs2)n1Cc1ccco1	99*	2	3	-10	-16	-8
CCCCNC(=S)NNC(=O)c1ccoc1C	x	1	3	0	29*	-7
O=C(Nc1ccc(Nc2ccccc2)cc1)C(Cl)(Cl)Cl	95*	2	-1	-10	3	-14
O=C(CSc1ccccc1)N1CCCC(N2CCN(c3ccccc3)CC2)C1 (centres undefined)	99*	4	-1	-5	3	-3
CC(C)CC(=O)NNC(=S)Nc1ccc(S(N)(=O)=O)cc1	69	3	0	-7	29*	-5
COc1cccc(C2Nc3ccccc3C(=O)N2O)c1O (centres undefined)	87*	3	-6	-22	1	-5
COc1cc2c(cc1NC(=O)CSc1cccc[n+]1[O-])oc1ccccc12	96*	0	4	-19	2	-16
CC(C)c1ccc(NC2CCCN(C(=O)c3ccc4nccnc4c3)C2)cc1 (centres undefined)	50	6	1	20	4	-6
COC(=O)C(C(=O)OC)C(C[N+](=O)[O-])c1ccc(O)c(OC)c1 (centres undefined)	26	3	5	14	0	-9
CCn1c(CC(=O)Nc2ccc(Cl)cc2)nnc1SCC(=O)N1CCOCC1	x	7	-3	12	1	-7
Cc1ccc(-c2cc(C(=O)O)c3ccccc3n2)s1	23	1	x	-6	-3	-3
CN1C2CCC1CC(OC(=O)C(CO)c1ccccc1)C2 (centres undefined)	-1	4	1	x	x	-5
Cn1c(=O)c2c(SC3CCCC3)nc(CC(C)(C)C)nc2n(C)c1=O	x	x	x	x	-2	x
O=C1/C(=C/c2ccco2)SC(=S)N1C1CCS(=O)(=O)C1 (centres undefined)	-5	0	-2	-3	31*	-5
COc1cccc(C2=CC(=O)CCC2)c1OC	-2	-1	-5	1	x	-4
CC1=C(C(=O)Nc2ccc(C(=O)NCCCN3CCCCC3)cc2)SCCO1	-5	1	-2	-7	1	-15

Bioassay records deposited in PubChem by several laboratories.
